The source of these data is ChEMBL document CHEMBL1961873, “Compounds: GSK PKIS; Assays: Nanosyn kinase panel” (2012).

The target in test [1] is T1, Ephrin type-B receptor 2 (Homo sapiens) (UniProt P29323).
T1 sequence (whole entry): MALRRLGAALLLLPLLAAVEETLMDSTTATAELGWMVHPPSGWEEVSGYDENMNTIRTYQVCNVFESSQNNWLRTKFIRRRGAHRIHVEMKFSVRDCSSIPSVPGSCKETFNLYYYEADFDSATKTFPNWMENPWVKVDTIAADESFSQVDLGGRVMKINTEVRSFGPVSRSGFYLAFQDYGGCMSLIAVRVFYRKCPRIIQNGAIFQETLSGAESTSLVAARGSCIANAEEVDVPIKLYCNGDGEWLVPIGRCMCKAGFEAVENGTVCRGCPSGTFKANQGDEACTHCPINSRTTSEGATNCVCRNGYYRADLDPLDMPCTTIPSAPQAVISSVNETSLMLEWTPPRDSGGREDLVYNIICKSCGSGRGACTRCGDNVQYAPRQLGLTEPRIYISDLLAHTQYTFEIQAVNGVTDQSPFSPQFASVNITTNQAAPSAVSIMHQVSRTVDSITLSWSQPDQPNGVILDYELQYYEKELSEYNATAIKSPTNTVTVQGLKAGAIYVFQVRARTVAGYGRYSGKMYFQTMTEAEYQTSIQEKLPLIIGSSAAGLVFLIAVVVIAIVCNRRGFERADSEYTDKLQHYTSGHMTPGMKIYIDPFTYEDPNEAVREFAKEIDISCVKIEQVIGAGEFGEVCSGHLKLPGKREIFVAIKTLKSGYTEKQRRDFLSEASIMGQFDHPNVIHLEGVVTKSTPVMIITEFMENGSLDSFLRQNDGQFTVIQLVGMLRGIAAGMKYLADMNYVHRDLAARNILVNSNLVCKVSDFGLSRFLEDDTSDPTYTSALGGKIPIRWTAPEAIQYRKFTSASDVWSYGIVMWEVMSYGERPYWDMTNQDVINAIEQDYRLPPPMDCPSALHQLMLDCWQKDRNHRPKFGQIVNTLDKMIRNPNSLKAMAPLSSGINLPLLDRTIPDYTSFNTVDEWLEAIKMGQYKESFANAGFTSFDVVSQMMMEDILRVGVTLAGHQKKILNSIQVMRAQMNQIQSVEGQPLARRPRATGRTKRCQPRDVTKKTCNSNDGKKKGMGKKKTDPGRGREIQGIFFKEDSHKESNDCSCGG
The following applies: at 1 µM.

Test [2] deals with T2, Ephrin type-B receptor 3 (Homo sapiens) (UniProt P54753).
T2 sequence (whole entry): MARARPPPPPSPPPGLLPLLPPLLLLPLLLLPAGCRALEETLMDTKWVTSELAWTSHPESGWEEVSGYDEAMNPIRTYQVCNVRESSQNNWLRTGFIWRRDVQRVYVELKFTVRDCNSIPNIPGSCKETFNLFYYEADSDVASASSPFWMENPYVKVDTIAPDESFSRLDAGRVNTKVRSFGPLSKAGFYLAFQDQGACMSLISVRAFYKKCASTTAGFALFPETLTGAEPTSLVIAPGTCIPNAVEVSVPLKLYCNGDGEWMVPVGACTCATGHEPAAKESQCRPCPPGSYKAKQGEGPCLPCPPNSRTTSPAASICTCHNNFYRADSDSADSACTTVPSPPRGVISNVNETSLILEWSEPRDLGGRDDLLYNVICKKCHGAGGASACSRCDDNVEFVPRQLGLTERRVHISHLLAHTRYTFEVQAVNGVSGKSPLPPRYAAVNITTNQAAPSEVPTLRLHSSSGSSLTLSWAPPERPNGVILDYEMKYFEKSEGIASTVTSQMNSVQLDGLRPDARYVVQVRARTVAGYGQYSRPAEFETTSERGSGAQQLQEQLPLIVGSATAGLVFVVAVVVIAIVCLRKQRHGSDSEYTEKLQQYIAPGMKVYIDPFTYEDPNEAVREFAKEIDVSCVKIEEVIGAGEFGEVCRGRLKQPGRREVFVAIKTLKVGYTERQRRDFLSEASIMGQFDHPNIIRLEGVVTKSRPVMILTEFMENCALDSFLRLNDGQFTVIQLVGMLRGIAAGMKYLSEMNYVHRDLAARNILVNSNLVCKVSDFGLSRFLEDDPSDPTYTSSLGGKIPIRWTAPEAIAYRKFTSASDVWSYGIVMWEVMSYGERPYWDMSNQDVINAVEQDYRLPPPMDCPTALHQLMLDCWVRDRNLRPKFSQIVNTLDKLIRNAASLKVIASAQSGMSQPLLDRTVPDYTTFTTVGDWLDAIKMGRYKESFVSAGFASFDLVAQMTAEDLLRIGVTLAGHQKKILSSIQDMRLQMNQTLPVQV
The following applies: at 0.1 µM.

The target in test [3] is T2, Ephrin type-B receptor 3 (Homo sapiens). Particulars: at 1 µM.
Test [4] concerns the target T3, Ephrin type-B receptor 4 (Homo sapiens) (UniProt P54760).
T3 sequence (whole entry): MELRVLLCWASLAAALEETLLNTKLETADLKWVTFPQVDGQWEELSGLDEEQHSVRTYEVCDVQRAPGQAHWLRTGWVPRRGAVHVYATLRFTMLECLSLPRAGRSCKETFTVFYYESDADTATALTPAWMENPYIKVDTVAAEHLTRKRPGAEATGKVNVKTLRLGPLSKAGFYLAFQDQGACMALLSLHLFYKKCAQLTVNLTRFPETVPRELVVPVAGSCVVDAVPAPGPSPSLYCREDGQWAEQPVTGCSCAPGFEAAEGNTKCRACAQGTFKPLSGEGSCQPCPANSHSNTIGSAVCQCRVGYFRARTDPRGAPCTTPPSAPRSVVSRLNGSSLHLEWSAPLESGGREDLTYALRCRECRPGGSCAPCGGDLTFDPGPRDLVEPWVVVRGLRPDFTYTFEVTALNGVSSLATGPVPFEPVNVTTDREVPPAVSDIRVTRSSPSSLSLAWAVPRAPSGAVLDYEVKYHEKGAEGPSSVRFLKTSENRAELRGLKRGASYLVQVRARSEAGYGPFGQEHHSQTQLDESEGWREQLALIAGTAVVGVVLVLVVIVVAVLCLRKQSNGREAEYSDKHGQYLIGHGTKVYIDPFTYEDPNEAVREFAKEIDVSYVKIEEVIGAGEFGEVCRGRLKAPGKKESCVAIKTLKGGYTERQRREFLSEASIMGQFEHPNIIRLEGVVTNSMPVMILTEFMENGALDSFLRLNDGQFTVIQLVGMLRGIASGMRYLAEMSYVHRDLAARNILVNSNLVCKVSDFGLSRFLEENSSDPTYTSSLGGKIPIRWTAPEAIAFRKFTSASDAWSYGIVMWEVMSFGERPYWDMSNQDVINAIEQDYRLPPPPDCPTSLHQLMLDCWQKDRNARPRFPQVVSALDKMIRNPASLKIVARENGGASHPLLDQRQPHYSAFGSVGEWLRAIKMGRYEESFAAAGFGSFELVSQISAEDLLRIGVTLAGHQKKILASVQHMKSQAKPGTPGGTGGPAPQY
The following applies: at 0.1 µM.

In test [5] the target is T3, Ephrin type-B receptor 4 (Homo sapiens). The following applies: at 1 µM.
Test [6] concerns the target Receptor tyrosine-protein kinase erbB-2 (Homo sapiens) (UniProt P04626). The following applies: at 0.1 µM.
Test [7] has the same target. The following applies: at 1 µM.
For test [8], the target named is Receptor tyrosine-protein kinase erbB-4 (Homo sapiens) (UniProt Q15303). The following applies: at 0.1 µM.
Sequence of Receptor tyrosine-protein kinase erbB-4 (Homo sapiens) (Q15303 whole entry): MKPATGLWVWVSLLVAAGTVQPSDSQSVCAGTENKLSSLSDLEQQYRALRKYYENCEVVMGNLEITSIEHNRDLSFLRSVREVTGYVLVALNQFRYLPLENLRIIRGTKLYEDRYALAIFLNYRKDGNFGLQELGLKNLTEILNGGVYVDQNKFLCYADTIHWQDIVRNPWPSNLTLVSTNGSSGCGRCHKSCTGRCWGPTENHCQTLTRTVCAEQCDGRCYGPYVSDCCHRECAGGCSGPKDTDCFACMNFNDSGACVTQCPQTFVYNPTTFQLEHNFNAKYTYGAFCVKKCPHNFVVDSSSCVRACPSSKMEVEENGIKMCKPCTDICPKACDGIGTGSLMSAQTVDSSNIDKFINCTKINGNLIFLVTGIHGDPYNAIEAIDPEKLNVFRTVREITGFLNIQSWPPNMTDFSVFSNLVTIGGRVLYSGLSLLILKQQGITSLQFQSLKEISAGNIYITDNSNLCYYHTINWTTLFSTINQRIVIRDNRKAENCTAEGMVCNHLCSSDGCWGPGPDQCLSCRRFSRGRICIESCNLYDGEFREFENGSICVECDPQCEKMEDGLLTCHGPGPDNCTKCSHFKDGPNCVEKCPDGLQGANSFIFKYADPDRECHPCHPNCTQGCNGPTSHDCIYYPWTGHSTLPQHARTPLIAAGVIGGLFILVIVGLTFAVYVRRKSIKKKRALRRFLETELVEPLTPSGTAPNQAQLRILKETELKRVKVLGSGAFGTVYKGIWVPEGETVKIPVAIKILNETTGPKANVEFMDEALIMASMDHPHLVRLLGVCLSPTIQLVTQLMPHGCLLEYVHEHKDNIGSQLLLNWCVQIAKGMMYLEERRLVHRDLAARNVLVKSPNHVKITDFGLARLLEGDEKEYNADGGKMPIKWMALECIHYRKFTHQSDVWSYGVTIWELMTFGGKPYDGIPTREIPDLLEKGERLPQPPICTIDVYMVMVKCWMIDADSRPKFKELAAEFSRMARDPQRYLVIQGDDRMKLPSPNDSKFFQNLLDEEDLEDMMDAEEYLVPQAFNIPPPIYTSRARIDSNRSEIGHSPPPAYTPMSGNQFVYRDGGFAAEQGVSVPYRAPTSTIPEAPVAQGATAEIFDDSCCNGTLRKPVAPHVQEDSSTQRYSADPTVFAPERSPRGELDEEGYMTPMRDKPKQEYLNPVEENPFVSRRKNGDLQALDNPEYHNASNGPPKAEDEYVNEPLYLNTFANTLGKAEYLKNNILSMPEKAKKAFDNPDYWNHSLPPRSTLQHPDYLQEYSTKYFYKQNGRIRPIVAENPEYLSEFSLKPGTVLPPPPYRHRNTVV
The target is the same in test [9]. Particulars: at 1 µM.
Test [10] addresses Tyrosine-protein kinase Fer (Homo sapiens) (UniProt P16591). Particulars: at 0.1 µM.
Test [11] shares this target. The following applies: at 1 µM.
The target of test [12] is Tyrosine-protein kinase Fes/Fps (Homo sapiens) (UniProt P07332). Particulars: at 0.1 µM.
Sequence of Tyrosine-protein kinase Fes/Fps (Homo sapiens) (P07332 whole entry): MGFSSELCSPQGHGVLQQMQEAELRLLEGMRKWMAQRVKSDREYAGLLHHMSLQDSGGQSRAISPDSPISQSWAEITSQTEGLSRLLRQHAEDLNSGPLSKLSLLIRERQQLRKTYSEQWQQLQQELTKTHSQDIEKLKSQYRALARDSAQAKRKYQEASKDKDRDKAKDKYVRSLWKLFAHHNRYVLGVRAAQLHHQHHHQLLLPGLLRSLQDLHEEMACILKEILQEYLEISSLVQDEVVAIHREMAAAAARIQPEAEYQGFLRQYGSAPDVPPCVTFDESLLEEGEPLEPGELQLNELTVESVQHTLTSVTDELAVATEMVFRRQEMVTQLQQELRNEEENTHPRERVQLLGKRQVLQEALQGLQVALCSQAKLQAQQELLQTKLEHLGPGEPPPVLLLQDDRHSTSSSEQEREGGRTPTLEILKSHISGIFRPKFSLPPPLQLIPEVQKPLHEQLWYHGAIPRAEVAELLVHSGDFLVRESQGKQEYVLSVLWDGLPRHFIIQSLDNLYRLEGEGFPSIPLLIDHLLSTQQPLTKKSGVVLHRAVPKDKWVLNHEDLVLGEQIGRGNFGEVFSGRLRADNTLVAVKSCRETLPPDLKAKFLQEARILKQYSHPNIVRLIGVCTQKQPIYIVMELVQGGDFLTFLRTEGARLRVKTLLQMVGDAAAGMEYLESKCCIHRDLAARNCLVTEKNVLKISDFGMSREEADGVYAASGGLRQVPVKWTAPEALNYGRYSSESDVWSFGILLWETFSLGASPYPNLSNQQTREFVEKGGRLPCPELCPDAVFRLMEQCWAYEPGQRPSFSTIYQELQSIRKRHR
For test [13] the target is unchanged. Particulars: at 1 µM.
Test [14] concerns the target Fibroblast growth factor receptor 1 (Homo sapiens) (UniProt P11362). The following applies: at 0.1 µM.
For test [15] the target is unchanged. Particulars: at 1 µM.
The target in test [16] is Fibroblast growth factor receptor 2 (Homo sapiens) (UniProt P21802). Particulars: at 0.1 µM.
The target is the same in test [17]. Particulars: at 1 µM.
Test [18] addresses Fibroblast growth factor receptor 3 (Homo sapiens) (UniProt P22607). Particulars: at 0.1 µM.
Test [19] has the same target. The following applies: at 1 µM.
The target in test [20] is Fibroblast growth factor receptor 4 (Homo sapiens) (UniProt P22455). Particulars: at 0.1 µM.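 Also: values are mean percent inhibition of FGFR4.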

Sequence of Fibroblast growth factor receptor 3 (Homo sapiens) (P22607 23-806 limits assumed): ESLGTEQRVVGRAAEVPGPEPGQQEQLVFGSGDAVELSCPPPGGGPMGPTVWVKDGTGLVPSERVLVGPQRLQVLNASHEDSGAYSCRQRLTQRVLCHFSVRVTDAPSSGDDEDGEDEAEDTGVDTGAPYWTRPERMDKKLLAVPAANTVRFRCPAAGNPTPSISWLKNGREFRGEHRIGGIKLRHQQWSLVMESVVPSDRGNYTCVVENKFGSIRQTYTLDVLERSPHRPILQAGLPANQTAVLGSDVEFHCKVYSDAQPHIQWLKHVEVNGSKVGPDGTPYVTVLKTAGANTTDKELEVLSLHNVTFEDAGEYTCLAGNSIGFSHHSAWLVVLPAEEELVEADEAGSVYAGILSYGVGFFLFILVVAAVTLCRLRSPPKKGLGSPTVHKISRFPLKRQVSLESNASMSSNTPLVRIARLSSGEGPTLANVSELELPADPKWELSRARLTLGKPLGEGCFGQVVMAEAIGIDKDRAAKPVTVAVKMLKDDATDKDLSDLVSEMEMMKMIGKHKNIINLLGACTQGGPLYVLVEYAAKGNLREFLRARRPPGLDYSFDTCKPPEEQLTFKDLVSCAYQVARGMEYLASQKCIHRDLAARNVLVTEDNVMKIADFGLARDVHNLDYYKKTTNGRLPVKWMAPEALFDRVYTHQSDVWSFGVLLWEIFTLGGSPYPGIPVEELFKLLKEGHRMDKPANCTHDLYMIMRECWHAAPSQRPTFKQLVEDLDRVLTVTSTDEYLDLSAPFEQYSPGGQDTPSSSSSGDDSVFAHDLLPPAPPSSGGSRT
Sequence of Fibroblast growth factor receptor 1 (Homo sapiens) (P11362 22-822 limits assumed): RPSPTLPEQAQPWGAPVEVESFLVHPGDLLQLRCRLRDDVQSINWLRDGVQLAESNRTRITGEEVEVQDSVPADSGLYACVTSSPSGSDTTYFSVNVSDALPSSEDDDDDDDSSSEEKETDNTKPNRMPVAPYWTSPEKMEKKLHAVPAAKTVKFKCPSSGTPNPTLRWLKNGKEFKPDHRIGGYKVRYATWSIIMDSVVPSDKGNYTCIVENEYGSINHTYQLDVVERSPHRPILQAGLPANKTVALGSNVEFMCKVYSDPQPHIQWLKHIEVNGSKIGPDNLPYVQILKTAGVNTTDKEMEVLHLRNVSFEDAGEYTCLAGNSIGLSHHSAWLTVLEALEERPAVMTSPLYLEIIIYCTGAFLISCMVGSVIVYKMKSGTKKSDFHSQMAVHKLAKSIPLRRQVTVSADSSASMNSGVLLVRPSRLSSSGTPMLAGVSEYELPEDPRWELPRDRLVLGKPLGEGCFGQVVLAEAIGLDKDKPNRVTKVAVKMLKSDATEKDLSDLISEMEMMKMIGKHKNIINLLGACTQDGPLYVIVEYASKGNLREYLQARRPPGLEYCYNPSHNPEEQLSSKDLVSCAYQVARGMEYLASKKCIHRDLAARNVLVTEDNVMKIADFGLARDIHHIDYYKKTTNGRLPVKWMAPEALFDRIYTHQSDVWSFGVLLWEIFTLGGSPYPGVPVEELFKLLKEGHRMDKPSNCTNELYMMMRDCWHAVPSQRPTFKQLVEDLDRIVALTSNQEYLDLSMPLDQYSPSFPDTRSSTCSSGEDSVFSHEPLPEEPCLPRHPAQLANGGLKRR
Sequence of Receptor tyrosine-protein kinase erbB-2 (Homo sapiens) (P04626 whole entry): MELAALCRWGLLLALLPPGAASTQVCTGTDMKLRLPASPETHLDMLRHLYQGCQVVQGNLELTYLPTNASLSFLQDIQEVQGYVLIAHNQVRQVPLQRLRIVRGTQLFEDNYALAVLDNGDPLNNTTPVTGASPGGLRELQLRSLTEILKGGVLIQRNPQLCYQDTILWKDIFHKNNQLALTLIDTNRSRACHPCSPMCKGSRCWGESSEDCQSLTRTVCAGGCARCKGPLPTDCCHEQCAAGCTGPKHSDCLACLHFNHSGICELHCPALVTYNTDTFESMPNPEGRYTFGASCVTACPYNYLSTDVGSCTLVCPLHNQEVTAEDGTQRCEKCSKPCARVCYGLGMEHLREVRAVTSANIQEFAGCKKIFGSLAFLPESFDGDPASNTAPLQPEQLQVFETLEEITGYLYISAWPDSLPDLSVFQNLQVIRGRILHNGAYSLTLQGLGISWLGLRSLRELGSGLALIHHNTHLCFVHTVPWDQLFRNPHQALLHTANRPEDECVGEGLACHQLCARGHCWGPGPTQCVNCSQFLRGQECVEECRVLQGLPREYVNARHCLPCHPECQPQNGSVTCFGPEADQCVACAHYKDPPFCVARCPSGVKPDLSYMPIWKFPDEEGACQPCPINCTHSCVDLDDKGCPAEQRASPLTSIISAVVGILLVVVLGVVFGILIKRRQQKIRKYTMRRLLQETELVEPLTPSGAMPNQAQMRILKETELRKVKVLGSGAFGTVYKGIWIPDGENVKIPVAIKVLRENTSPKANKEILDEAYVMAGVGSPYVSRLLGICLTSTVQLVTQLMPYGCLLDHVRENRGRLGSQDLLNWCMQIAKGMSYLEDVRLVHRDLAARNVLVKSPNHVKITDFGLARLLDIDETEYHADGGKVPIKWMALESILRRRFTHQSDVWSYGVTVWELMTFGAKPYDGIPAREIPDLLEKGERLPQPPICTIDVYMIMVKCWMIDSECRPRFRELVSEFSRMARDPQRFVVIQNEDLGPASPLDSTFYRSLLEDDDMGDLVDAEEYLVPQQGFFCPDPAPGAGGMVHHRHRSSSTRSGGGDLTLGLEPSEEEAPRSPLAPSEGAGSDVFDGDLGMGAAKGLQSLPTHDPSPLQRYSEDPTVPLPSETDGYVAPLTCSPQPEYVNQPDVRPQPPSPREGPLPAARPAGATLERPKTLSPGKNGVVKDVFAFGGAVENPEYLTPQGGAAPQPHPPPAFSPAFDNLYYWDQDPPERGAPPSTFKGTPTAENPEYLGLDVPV

Take `NS(=O)(=O)c1ccc(N/N=C2\C(=O)Nc3ccc4ncccc4c32)cc1`: the inhibition in test [1] was 29.1%; in test [2], 2.75%; in test [3] it was -3.76%; in [4], 2.29%; in [5] it was 13.2%; in [6], 1.33%. Moreover, the inhibition was -2.88% in test [7]; 11.4% in test [8]; 10.4% in test [9]; 3.38% in [10]; 22.8% in [11]; 2.15% in test [12]. Moreover, the inhibition in [13] is 6.75%; in test [14], 10.8%; in [15], 41%; in test [16] it was 27.5%; in test [17], 69.8%; in test [18] it was 26.1%. Further, the inhibition in [19] was 70.7%; in test [20], -0.17%.
`CNC(=O)c1cncc(/C=C/c2ccccc2Cl)c1`: the inhibition in test [1] is 8.47%; in test [2] it was -1.27%; in test [3], 1.05%; in test [4], -0.2%; in [5], 4.63%; in test [6] it was 0.54%. The inhibition in [7] is 5.61%; in test [8], 3.2%; in test [9], 8.96%; in [10] it was 2.91%; in [11], 3.78%; in test [12], 0.21%. Further, the inhibition in [13] was 0.02%; in [14], -1%; in [15], -1.84%; in [16] it was -1.98%; in [17] it was 4.23%; in test [18] it was 0.84%. For the same molecule, the inhibition in test [19] was determined as 1.98%; in [20], 1.47%.
Regarding `CN(C)CCOc1ccc(-c2nc(-c3ccncc3)c(-c3ccc4c(c3)CC/C4=N\O)[nH]2)cc1`, the inhibition turned out to be 11.7% in [1]; 3.83% in test [2]; 3.2% in [3]; 1.85% in test [4]; 2.33% in [5]; 2.46% in [6]. Also, the inhibition in test [7] worked out at 2.61%; in [8], 10%; in [9], 15%; in test [10], 1.86%; in test [11], 5.81%; in test [12], 2.16%. The inhibition in [13] is 2.53%; in test [14] it was 6.05%; in test [15], 2.14%; in test [16], 4.67%; in test [17], 4.48%; in [18], 5.89%. Moreover, the values for the inhibition in test [19] and in [20] were 4.69% and 0.23%, respectively.
With `COc1ccc(-c2cc(-c3c[nH]nc3-c3ccccn3)ccn2)cc1`, the inhibition in [1] was determined as 10.2%; in test [2], 4.76%; in test [3] it was 2.2%; in [4], 2.71%; in [5], 2.68%; in test [6], 2.88%. In addition, the inhibition is 6.13% in [7]; 9.37% in test [8]; 10.6% in [9]; 3.16% in test [10]; 7.83% in [11]; 3.39% in test [12]. The inhibition was 3.93% in test [13]; 1.12% in test [14]; -0.51% in [15]; 1.91% in test [16]; 4.55% in test [17]; 8.17% in test [18]. Further, the results for the inhibition in [19] and in [20] were 5.23% and -2.23%, respectively.
